Reference: PubChem BioAssay (EPA / NIEHS)
Several values for one entry are separate records, joined by “and”; a condition that tells them apart may be missing. Identical values can stand only once. The source holds several records for some structures; these can differ, active in one and inactive in another. Activity calls are given as the source filed them. Rule for the calls: active = hit-call score of the fitted dose curve at least 0.9, where 1 is the maximum; inactive = score below 0.9.

How the values were obtained:
[1] = target: CCAAT/enhancer-binding protein beta (Homo sapiens) (UniProt P17676); assay: ATG_C_EBP_CIS: Attagene CIS-FACTORIAL HepG2 Assay for human CCAAT/Enhancer Binding Protein (C/EBP) beta (AID 2282927); conditions: HepG2 Attagene cis-factorial transcription factor reporter; actives raise or lower the signal
Procedure, shortened: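 Transiently transfected HepG2 (MRTU library, endogenous TF-driven promoters); 24 h dosing; total RNA → oligo(dT) RT → PCR → 6-FAM primer extension → HpaI digest → CE; fit bidirectionally vs DMSO.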

[2] = ATG_CMV_CIS: Attagene CIS-FACTORIAL HepG2 Assay for human CMV (Internal Marker) (AID 2282928); conditions: HepG2 CMV promoter reporter, transcription factor profiling; actives raise or lower the signal;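 note: endpoint acts as a background internal control marker rather than a target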
Procedure, shortened: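 Fluorescence intensity of RT-PCR-derived reporter fragments, resolved by capillary electrophoresis, gives the signal. HepG2 liver cells bearing transfected cis-element reporters were treated 24 h; activity in either direction was fit relative to DMSO-treated controls.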

[3] = ATG_DR4_LXR_CIS: Attagene CIS-FACTORIAL HepG2 Assay for human Liver X Receptor (LXR), DR4 submotif (AID 2282929); conditions: HepG2 Attagene DR4 cis-reporter, mRNA transcription; actives raise or lower the signal
Procedure, shortened: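 HepG2, transient MRTU transfection, cis-element (DR4) promoter; 24 h compound exposure; total RNA → oligo(dT) RT → PCR → 6-FAM primer extension → HpaI cut → CE. Gain/loss vs DMSO, bidirectional fit.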

[4] = ATG_AP_1_CIS: Attagene CIS-FACTORIAL HepG2 Assay for human Activator Protein 1 (AP-1) (AID 2282931); conditions: HepG2 Attagene cis-factorial AP-1 reporter mRNA; actives raise or lower the signal
Procedure, shortened: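 Transient MRTU transfection of HepG2 → 24 h chemical treatment → RNA isolation, RT-PCR, 6-FAM labelling, HpaI digest → capillary electrophoresis. Fit: bidirectional, DMSO negative control.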

[5] = ATG_AP_2_CIS: Attagene CIS-FACTORIAL HepG2 Assay for human Activator Protein 2 (AP-2) (AID 2282932); conditions: HepG2 AP-2 cis-reporter, Attagene transcription factor profiling; actives raise or lower the signal
Procedure, shortened: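 Read-out: fluorescent reporter mRNA via RT-PCR and capillary electrophoresis, 24 h post-dose in transiently transfected HepG2. Endogenous factors drive cis-promoter reporters; gain or loss of signal fitted bidirectionally against DMSO.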

[6] = ATG_BRE_CIS: Attagene CIS-FACTORIAL HepG2 Assay for human Bone Morphogenetic Protein (BMP) Response Element (BRE) (AID 2282933); conditions: HepG2 BMP response element reporter, Attagene transcription factor profiling; actives raise or lower the signal
Procedure, shortened: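 Endogenous transcription factor activity read in transiently transfected HepG2 cells after 24 h chemical exposure. Bidirectional curve fitting against DMSO; readout is reporter transcript level by RT-PCR with capillary electrophoresis of labelled products.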

[7] = target: Retinoic acid receptor alpha (Homo sapiens) (UniProt P10276); assay: ATG_DR5_RAR_CIS: Attagene CIS-FACTORIAL HepG2 Assay for human Retinoic Acid Receptor Alpha (RARE), DR5 submotif (AID 2282934); conditions: HepG2 Attagene cis-factorial RARE DR5 reporter, mRNA; actives raise or lower the signal;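 for AC50: reporter responds to endogenous RAR alpha beta and gamma in HepG2 not RARA alone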
Procedure, shortened: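 Read-out: DR5-driven reporter transcript measured by RT-PCR, 6-FAM primer extension, HpaI digest and capillary electrophoresis. Human HepG2 liver cells carry transiently transfected cis-element reporter constructs; dosing lasts 24 h. Gain or loss of signal fitted against DMSO baseline.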

[8] = target: Transcription factor E2F1 (Homo sapiens) (UniProt Q01094); assay: ATG_E2F_CIS: Attagene CIS-FACTORIAL HepG2 Assay for human E2F Transcription Factor 1 (AID 2282935); conditions: HepG2 Attagene cis-reporter, E2F reporter RNA transcripts; actives raise or lower the signal
Procedure, shortened: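 Transient MRTU transfection of HepG2; 24 h compound exposure; RNA → oligo(dT) RT → PCR → FAM label → HpaI cut → CE fluorescence. Gain/loss of signal fit against DMSO.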

[9] = ATG_E_Box_CIS: Attagene CIS-FACTORIAL HepG2 Assay for human Enhancer Box (E-box) (AID 2282936); conditions: HepG2 E-box cis-reporter transcription, actives raise or lower the signal
Procedure, shortened: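 Transiently transfected HepG2, endogenous TF-driven reporters, 24 h dosing. Readout: RT-PCR plus capillary electrophoresis of fluorescent reporter fragments. Gain or loss of signal fitted bidirectionally against DMSO baseline.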

[10] = ATG_M_61_CIS: Attagene CIS-FACTORIAL HepG2 Assay for M61 Transcription Factor (Internal Marker) (AID 2282937); conditions: HepG2 Attagene CIS-FACTORIAL M61 internal marker reporter; actives raise or lower the signal
Procedure, shortened: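 Human liver HepG2, transient MRTU transfection (cis promoter elements), 24 h compound. Total RNA → oligo(dT) RT → PCR → FAM label → HpaI → CE. Internal background marker; bidirectional fitting, DMSO = baseline.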

[11] = ATG_EGR_CIS: Attagene CIS-FACTORIAL HepG2 Assay for human Early Growth Response 1 (EGR1) (AID 2282938); conditions: HepG2 Attagene CIS-FACTORIAL EGR reporter mRNA; actives raise or lower the signal
Procedure, shortened: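 Transient transfection of human HepG2 with multiple cis-regulated reporter units, chemical exposure 24 h, total RNA isolated. Reverse transcription, PCR, fluorescent labelling and capillary electrophoresis quantify reporter transcripts; activity fitted bidirectionally against DMSO.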

[12] = ATG_M_19_CIS: Attagene CIS-FACTORIAL HepG2 Assay for M19 Transcription Factor (Internal Marker) (AID 2282939); conditions: HepG2 Attagene CIS-FACTORIAL M19 internal marker reporter; actives raise or lower the signal
Procedure, shortened: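 Internal marker readout, fitted in both directions against DMSO, from HepG2 cells carrying transfected cis-element reporter constructs; RT-PCR and capillary electrophoresis of reporter mRNA after 24 h exposure.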

[13] = ATG_ERE_CIS: Attagene CIS-FACTORIAL HepG2 Assay for Estrogen Response Element (ERE) (AID 2282940); conditions: HepG2 ERE cis-reporter, Attagene RNA transcript; actives raise or lower the signal
Procedure, shortened: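 After 24 h compound treatment, RNA from transfected HepG2 cells was reverse-transcribed, reporter cDNA PCR-amplified, FAM-labelled, HpaI-cut and resolved by capillary electrophoresis. ERE-driven cis reporter transcripts reflect endogenous factors; gain or loss scored against DMSO.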

[14] = ATG_Ets_CIS: Attagene CIS-FACTORIAL HepG2 Assay for human Erythroblast Transformation Specific (ETS) (AID 2282941); conditions: HepG2 ETS cis-reporter transcription, actives raise or lower the signal
Procedure, shortened: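 Multiplexed reporter transcript profiling: HepG2, 24 h treatment, total RNA to cDNA, PCR, 6-FAM labelling, HpaI cut, capillary electrophoresis. Gain- or loss-of-signal fitted against DMSO.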

[15] = target: Hepatocyte nuclear factor 3-beta (Homo sapiens) (UniProt Q9Y261); assay: ATG_FoxA2_CIS: Attagene CIS-FACTORIAL HepG2 Assay for human Forkhead box A2 (FOXA2) (AID 2282942); conditions: HepG2 cis-reporter transcription factor activity, 24 h; actives raise or lower the signal
Procedure, shortened: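 Transient MRTU transfection of HepG2 liver cells; 24 h treatment; total RNA → oligo(dT) RT → PCR → FAM primer extension → HpaI cut → CE. Bidirectional fit vs DMSO.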

[16] = ATG_FoxO_CIS: Attagene CIS-FACTORIAL HepG2 Assay for human Forkhead box O (FoxO) (AID 2282943); conditions: HepG2 Attagene cis-reporter, FoxO element, mRNA; actives raise or lower the signal
Procedure, shortened: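 Read-out: fluorescence of 6-FAM-labelled reporter cDNA fragments resolved by capillary electrophoresis. Transiently transfected HepG2 cells were dosed for 24 h; activity fitted in both directions relative to DMSO controls.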

[17] = ATG_GATA_CIS: Attagene CIS-FACTORIAL HepG2 Assay for human GATA Binding Protein (AID 2282944); conditions: HepG2 GATA cis-element reporter, Attagene multiplex mRNA; actives raise or lower the signal
Procedure, shortened: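 Reporter transcripts from a GATA cis-regulated unit, among multiplexed reporters in transfected HepG2 cells, were measured by RT-PCR with capillary electrophoresis after 24 h dosing. Induction or loss scored relative to DMSO.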

[18] = ATG_GLI_CIS: Attagene CIS-FACTORIAL HepG2 Assay for human Zinc Finger Protein GLI1 (AID 2282945); conditions: HepG2, Attagene cis-factorial reporter mRNA, GLI element; actives raise or lower the signal
Procedure, shortened: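 Transiently transfected HepG2 cells report endogenous transcription factor activity via cis-element-driven reporter units. After 24 h compound exposure, reporter mRNA was measured by RT-PCR with capillary electrophoresis; bidirectional fitting against DMSO baseline.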

[19] = target: Bile acid receptor (Homo sapiens) (UniProt Q96RI1); assay: ATG_IR1_CIS: Attagene CIS-FACTORIAL HepG2 Assay for human Nuclear Receptor Subfamily 1 Group H Member 4 (NR1H4), IR1 submotif (AID 2282946); conditions: IR1 reporter transcription, actives raise or lower the signal
Procedure, shortened: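 Fluorescence of capillary-separated, HpaI-digested RT-PCR reporter products gave IR1-element mRNA induction in HepG2 cells 24 h after dosing. Endogenous transcription factors drove the cis-regulated reporters; activity was fitted bidirectionally against DMSO.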

Measured: AC50

Transcription factor E2F1 (Homo sapiens), sequence (Q01094 whole entry, looked up): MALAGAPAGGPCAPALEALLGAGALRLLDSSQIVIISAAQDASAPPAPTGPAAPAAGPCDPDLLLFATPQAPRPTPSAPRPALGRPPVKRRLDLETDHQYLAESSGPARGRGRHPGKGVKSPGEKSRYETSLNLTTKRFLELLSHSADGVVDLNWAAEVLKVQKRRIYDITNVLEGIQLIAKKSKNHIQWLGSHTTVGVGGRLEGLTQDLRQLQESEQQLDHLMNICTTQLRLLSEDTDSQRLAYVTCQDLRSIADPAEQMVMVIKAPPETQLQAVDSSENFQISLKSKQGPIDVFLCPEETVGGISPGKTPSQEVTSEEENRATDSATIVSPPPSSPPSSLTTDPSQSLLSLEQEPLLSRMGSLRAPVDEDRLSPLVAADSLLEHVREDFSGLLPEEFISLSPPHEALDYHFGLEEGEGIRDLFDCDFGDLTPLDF
CCAAT/enhancer-binding protein beta (Homo sapiens), sequence (P17676 whole entry, looked up): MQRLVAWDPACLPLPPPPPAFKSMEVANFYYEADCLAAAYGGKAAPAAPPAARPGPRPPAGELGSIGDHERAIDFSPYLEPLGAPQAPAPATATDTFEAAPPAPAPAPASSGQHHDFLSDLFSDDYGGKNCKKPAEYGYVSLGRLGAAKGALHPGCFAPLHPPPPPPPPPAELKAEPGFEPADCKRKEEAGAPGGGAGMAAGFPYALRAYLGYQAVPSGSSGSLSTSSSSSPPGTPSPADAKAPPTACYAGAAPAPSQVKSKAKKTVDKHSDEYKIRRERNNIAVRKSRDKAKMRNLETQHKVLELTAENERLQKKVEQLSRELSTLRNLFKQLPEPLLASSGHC
Retinoic acid receptor alpha (Homo sapiens), sequence (P10276 whole entry, looked up): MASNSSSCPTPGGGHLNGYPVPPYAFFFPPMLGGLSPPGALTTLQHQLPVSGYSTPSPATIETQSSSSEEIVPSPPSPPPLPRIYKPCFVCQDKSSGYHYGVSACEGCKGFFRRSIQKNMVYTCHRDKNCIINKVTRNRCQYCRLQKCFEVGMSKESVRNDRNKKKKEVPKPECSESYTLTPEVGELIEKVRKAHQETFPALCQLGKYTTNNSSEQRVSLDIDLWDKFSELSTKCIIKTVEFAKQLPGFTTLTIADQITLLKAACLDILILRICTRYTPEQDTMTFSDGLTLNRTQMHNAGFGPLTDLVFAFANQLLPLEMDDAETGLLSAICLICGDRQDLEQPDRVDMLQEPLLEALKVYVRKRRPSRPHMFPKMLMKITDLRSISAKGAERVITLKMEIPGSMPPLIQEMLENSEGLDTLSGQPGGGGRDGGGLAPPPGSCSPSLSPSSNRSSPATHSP
Hepatocyte nuclear factor 3-beta (Homo sapiens), sequence (Q9Y261 whole entry, looked up): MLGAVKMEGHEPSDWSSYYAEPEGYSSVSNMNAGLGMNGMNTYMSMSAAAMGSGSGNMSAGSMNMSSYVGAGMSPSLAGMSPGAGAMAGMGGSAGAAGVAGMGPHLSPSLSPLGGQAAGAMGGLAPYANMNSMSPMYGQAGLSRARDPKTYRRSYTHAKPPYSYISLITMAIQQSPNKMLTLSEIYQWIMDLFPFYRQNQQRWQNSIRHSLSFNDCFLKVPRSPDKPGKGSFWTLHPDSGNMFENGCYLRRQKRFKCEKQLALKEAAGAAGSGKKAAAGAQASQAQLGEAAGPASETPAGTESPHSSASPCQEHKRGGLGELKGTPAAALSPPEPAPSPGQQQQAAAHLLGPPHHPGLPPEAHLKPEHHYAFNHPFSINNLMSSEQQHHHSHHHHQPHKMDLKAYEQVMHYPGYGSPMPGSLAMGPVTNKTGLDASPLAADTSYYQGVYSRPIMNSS
Bile acid receptor (Homo sapiens), sequence (Q96RI1 whole entry, looked up): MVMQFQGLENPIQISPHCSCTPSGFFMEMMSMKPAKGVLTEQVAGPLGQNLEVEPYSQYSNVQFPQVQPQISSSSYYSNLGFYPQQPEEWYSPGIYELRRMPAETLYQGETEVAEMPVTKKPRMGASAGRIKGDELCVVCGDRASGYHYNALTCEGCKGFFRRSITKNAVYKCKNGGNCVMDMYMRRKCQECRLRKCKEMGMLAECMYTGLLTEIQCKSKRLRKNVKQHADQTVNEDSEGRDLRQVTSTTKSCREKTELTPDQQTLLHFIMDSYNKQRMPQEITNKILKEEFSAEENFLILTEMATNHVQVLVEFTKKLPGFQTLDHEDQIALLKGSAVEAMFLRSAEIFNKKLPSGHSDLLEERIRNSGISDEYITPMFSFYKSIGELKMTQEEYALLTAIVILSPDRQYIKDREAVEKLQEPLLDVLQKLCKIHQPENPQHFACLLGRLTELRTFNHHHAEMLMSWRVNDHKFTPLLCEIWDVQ

N#CSCSc1nc2ccccc2s1
active: [2] 2.95 µM | [3] 3.05 µM | [4] 3.02 µM | [5] 9.15 µM | [6] 3.03 µM | [9] 6.89 µM
inactive: [1] | [2] | [3] | [4] | [5] | [6] | [7] | [8] | [9] | [10] | [11] | [12] | [13] | [14] | [15] | [16] | [17] | [18] | [19]

CC(C)CCCCCCc1ccc(O)cc1
active: [1] 18.1 µM and 15.4 µM | [2] 13.1 µM and 17.4 µM | [3] 15.9 µM and 21 µM and 16.6 µM | [4] 17 µM | [6] 20.7 µM | [7] 11.1 µM | [9] 17.6 µM and 16.8 µM and 15.6 µM | [11] 17.7 µM and 17.3 µM | [13] 644 nM [middle of 4 runs] | [14] 17.1 µM | [15] 21.8 µM | [16] 20.3 µM and 17.9 µM | [19] 17.9 µM
inactive: [1] | [2] | [3] | [4] | [6] | [7] | [8] | [9] | [10] | [11] | [12] | [14] | [15] | [16] | [17] | [18] | [19]
